Data taken from PubChem BioAssay.
Activity calls are given as the source filed them.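 The calls were made as follows, unless noted: active = inhibition of the reporter signal at or above 50%; inactive = inhibition below 50%.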

What was measured:
[1] = inhibitors of TNFa-induced NFkB p65 translocation, primary screen, imaging, HUVEC, MLSMR starter and 10KST1 sets (AID 438;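 active = inhibition above 20% together with a positive visual image hit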;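 also: compound added about 3h40 before a 20 min TNFalpha stimulation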;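 as to inhibition: signal is the nuclear over cytoplasmic p65 intensity ratio per well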); details: HUVEC TNFa-induced p65 nuclear translocation; cell count: measured here: nuclei count (cytotoxicity indicator), at 2.08 µM; inhibition: at 2 µM, stronger effect = higher value, 0% TNFa-plus-vehicle, 100% no-TNFa wells
[2] = reduction of polyQ htt aggregates in cells – imaging, exon1htt(103Q)mCFP cells, high-content imaging, primary screen (AID 483;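 active = visual image review flags a hit and inhibition of aggregation exceeds 20%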;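 also: compound exposure lasted 3 days before fixation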;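 as to nuclei count: percent of the per-plate median nuclei count of sample wells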); details: exon1htt(103Q)mCFP cell line, aggregate imaging, at 2 µM; inhibition of aggregation: stronger effect = higher value; nuclei count: measured here: cell count, toxicity
[3] = endothelial E-selectin expression blockers – imaging, HUVEC, immunofluorescence, MLSMR starter and 10KST1 sets, primary screen (AID 487;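 active = visually confirmed hit in the image check and inhibition above 20%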;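 as to inhibition: signal is fraction of cell area covered by stained E-selectin grains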;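 as to nuclei count: 100% = median nuclei count of all wells on the same plate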); details: HUVEC TNFalpha-induced E-selectin immunofluorescence imaging, at 2 µM; inhibition: stronger effect = higher value; nuclei count: measured here: cell number, toxicity
[4] = molecular target: Voltage-gated potassium channel subunit beta-2 (Rattus norvegicus) (UniProt P62483); test: inhibitors of rat Kvbeta2 reductase activity – biochemical, NADPH fluorescence, primary screen (AID 622;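 active = fluorescence slope higher than the sample average by over 3 SD, cut at about -0.22 in these data, passing the limit was not always enough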;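 also: slope of raw intensity against log time taken from 70 to 1610 s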); details: recombinant KvBeta, 4-cyanobenzaldehyde reduction, at 10 µM, stronger effect = higher value
Voltage-gated potassium channel subunit beta-2 (Rattus norvegicus), sequence (P62483 whole entry, looked up): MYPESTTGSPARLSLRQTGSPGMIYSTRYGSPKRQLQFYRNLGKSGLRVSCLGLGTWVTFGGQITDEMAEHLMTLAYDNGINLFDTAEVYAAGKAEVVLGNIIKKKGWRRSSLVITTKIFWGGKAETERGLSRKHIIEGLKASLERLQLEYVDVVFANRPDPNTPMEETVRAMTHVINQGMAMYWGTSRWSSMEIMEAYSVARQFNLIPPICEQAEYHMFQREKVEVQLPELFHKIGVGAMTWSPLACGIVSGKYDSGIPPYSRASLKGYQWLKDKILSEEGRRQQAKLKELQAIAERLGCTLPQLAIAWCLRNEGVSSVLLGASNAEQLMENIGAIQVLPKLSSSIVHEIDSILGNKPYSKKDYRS

[5] = molecular target: Voltage-gated potassium channel subunit beta-2 (Rattus norvegicus) (UniProt P62483); test: enhancers of rat Kvbeta2 NADPH turnover – biochemical, NADPH fluorescence, primary screen (AID 623;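 active = NADPH fluorescence slope more negative than the mean of all samples by about 3 SD, 99.7% confidence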;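 also: fluorescence intensity change per second fitted from 20 to 320 s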); details: Recombinant KvBeta, NADPH fluorescence decrease slope, 10 min; at 10 µM; stronger effect = lower value
[6] = molecular target: Alpha-2C adrenergic receptor (Homo sapiens) (UniProt P18825); test: compounds altering alpha2C-coupled GIRK flux – cell-based, HEK293 alpha2C/GIRK1/2, thallium flux, primary screen (AID 624;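 active = fluorescence slope after compound addition differing from the mean of all screened samples at 99.7% confidence, in either direction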;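 also: slope of fluorescence ratio to pre-addition baseline per second over 15 to 24 s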); details: thallium flux BTC fluorescence, at 10 µM, actives lie on both sides
Alpha-2C adrenergic receptor (Homo sapiens), sequence (P18825 whole entry, looked up): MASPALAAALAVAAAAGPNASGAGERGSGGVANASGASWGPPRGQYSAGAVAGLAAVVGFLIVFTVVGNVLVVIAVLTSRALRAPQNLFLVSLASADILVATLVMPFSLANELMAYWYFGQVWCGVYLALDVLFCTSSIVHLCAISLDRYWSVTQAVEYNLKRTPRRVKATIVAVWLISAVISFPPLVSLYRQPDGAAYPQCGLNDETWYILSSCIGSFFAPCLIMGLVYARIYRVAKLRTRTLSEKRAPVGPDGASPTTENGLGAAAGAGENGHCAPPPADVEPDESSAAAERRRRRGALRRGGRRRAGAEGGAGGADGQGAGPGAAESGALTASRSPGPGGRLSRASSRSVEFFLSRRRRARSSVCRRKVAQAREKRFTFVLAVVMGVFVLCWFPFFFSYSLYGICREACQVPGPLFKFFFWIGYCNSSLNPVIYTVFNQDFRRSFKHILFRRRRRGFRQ

[7] = blockers of RIG-like receptor reporter activation – cell-based, Sendai virus stimulus, luciferase, 10K MLSCN set, TLR/RLR signaling modifier project, primary screen (AID 602276;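 active = inhibition at or above 50% at 10 µM; inactive = inhibition below 50%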;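 also: firefly luciferase from ISG56 promoter only with Renilla not read in this screen; 0% = Sendai virus plus DMSO and 100% = medium plus DMSO without virus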); details: HEK293 RL24 IRF3 luciferase reporter, at 10 µM, stronger effect = higher value
[8] = TLR3 IRF3 reporter activation blockers – cell-based, poly I:C stimulus, luciferase, 10K MLSCN set, primary screen (AID 602277); details: HEK293-TLR3 RL24 IRF3 luciferase reporter, at 10 µM, stronger effect = higher value

| Structure (SMILES) | cell count [1] | inhibition [1] | inhibition of aggregation [2] | nuclei count [2] | inhibition [3] | nuclei count [3] | fluorescence slope [4] | NADPH fluorescence slope [5] | slope [6] | inhibition [7] | inhibition [8] |
| --- | --- | --- | --- | --- | --- | --- | --- | --- | --- | --- | --- |
| C=CCn1c(SCc2cccc(C#N)c2)nnc1-c1ccccc1O | 658 | -2.3% (inactive) | 5.6% (inactive) | 102% | -18.9% (inactive) | 110% | -0.574 (inactive) | 1.6e-05 (inactive) | 0.00698 (inactive) | 27.6% (inactive) | 46% (inactive) |
| CC(=O)Nc1cccc(OCC(O)Cn2cnc3ccccc32)c1 (stereo not drawn) | 632 | -20.4% (inactive) | 12.1% (inactive) | 101% | -23.9% (inactive) | 107% | -0.674 (inactive) | 1.3e-05 (inactive) | 0.00619 (inactive) | 14.1% (inactive) | 25.8% (inactive) |
| Cc1cccc(N2CCN(C(=O)CCn3c(=S)[nH]c4cc5c(cc4c3=O)OCO5)CC2C)c1 (stereo not drawn) | 488 | 3% (inactive) | -4.6% (inactive) | 112% | -1.8% (inactive) | 97.2% | -0.614 (inactive) | -2.6e-05 (inactive) | 0.00669 (inactive) | 9.48% (inactive) | 38.2% (inactive) |
| O=S(=O)(c1ccc(Br)s1)N1CCN(c2ccccc2)CC1 | 660 | 6.3% (inactive) | 0.1% (inactive) | 90.2% | 14.4% (inactive) | 102% | -0.289 (inactive) | -3e-05 (inactive) | 0.00522 (inactive) | 10.7% (inactive) | 13.7% (inactive) |
| COC(=O)CSC1=C(C#N)C(c2ccccc2)CC(=O)N1 (stereo not drawn) | 317 | 1.5% (inactive) | -2.2% (inactive) | 89.5% | 7.2% (inactive) | 86.9% | -0.372 (inactive) | -1.7e-05 (inactive) | 0.00515 (inactive) | 25.3% (inactive) | 21.9% (inactive) |
| COC(=O)C1=C(CSCc2ccco2)NC(=O)NC1c1cc(C)ccc1C (stereo not drawn) | 369 | -10.5% (inactive) | -15.1% (inactive) | 115% | -20.5% (inactive) | 109% | -0.423 (inactive) | 3.5e-05 (inactive) | 0.00488 (inactive) | -3.03% (inactive) | -1.57% (inactive) |
| Cc1cccc(Cn2c(SCC(=O)Nc3ccccc3)nc3c2c(=O)[nH]c(=O)n3C)c1 | 467 | 5.4% (inactive) | 44.6% (inactive) | 83.4% | 4.7% (inactive) | 89.8% | -0.394 (inactive) | 2.9e-05 (inactive) | 0.0074 (inactive) | 14.6% (inactive) | 13.4% (inactive) |
| O=C(NCc1cccs1)c1cc2c(s1)-c1ccccc1OC2 | 674 | 1.6% (inactive) | -25.1% (inactive) | 98.2% | -49.2% (inactive) | 108% | -0.122 (inactive) | -3.3e-06 (inactive) | 0.00728 (inactive) | -42% (inactive) | -187% (inactive) |
| Cn1c(SCC(=O)Nc2ccc3c(c2)oc2ccccc23)nnc1-c1ccccc1 | 403 | -1.1% (inactive) | 4.5% (inactive) | 96.1% | -52.8% (inactive) | 109% | -0.515 (inactive) | -0.000134 (active) | 0.0032 (inactive) | -1.19% (inactive) | -25.5% (inactive) |
| O=C(NCC(c1cccnc1)N1CCN(c2ccc(F)cc2)CC1)c1ccc(F)cc1 (stereo not drawn) | 346 | 7.4% (inactive) | -9.9% (inactive) | 84% | -33.2% (inactive) | 96.5% | -0.596 (inactive) | -4.6e-05 (inactive) | 0.00545 (inactive) | 1.86% (inactive) | 6.23% (inactive) |
| O=C1NC(c2cccnc2)C(C(=O)c2cccs2)C(O)(C(F)(F)F)N1 (stereo not drawn) | 506 | -0.3% (inactive) | 5% (inactive) | 104% | 40.4% (inactive) | 119% | -0.363 (inactive) | -3.5e-05 (inactive) | 0.00436 (inactive) | -6.6% (inactive) | -5.31% (inactive) |
| COc1ccc(OCc2nc(C#N)c(N3CCN(c4ccc(OC)cc4)CC3)o2)cc1 | 479 | 2.9% (inactive) | -2.2% (inactive) | 73.6% | 15.1% (inactive) | 89.2% | -0.421 (inactive) | 2.3e-05 (inactive) | 0.0041 (inactive) | -5.28% (inactive) | 3.87% (inactive) |
| CC1Cc2ccccc2N1S(=O)(=O)c1cccc(C(=O)OCC(=O)NC2CCS(=O)(=O)C2)c1 (stereo not drawn) | 657 | 0.7% (inactive) | 6.3% (inactive) | 103% | -92% (inactive) | 112% | -0.625 (inactive) | -4.3e-05 (inactive) | 0.00343 (inactive) | 20.6% (inactive) | 29.8% (inactive) |
| CCOc1cc(C(=O)N(C)c2ccccc2)cc(OCC)c1OCC | 314 | 5.5% (inactive) | 17.8% (inactive) | 97.5% | 5.8% (inactive) | 86.2% | -0.368 (inactive) | -3.2e-05 (inactive) | 0.00526 (inactive) | 18.6% (inactive) | 32.8% (inactive) |
| COc1cccc(N2CCN(Cc3nc(N)nc(Nc4ccccc4)n3)CC2)c1 | 463 | -12.5% (inactive) | 18.2% (inactive) | 84.7% | 44.7% (inactive) | 93.5% | -0.479 (inactive) | -5.8e-06 (inactive) | 0.00543 (inactive) | 0.669% (inactive) | 15.7% (inactive) |
| Cc1ccc(C)c(/C(O)=C2\C(=O)C(=O)N(CCCN3CCOCC3)C2c2cccnc2)c1 (stereo not drawn) | 529 | 5.5% (inactive) | -1.6% (inactive) | 109% | -280% (inactive) | 127% | -0.339 (inactive) | -2.4e-06 (inactive) | 0.00619 (inactive) | 9.67% (inactive) | 21.1% (inactive) |
| O=C1C2ON(c3ccc(Cl)cc3)C(c3ccco3)C2C(=O)N1c1ccccc1 (stereo not drawn) | 510 | -2% (inactive) | 15.7% (inactive) | 97% | -106% (inactive) | 107% | -0.511 (inactive) | -2.4e-05 (inactive) | 0.00581 (inactive) | -6.65% (inactive) | -3.63% (inactive) |
| CCc1nnc(-n2nc(C)cc2-c2ccccc2)n1N | 648 | -2.4% (inactive) | 0.6% (inactive) | 104% | -20.7% (inactive) | 109% | -0.551 (inactive) | 2.6e-05 (inactive) | 0.00642 (inactive) | 15.3% (inactive) | 22.1% (inactive) |
| CCCN1C2CCCC1CC(NC(=O)Nc1cccc(C(C)=O)c1)C2 (stereo not drawn) | 418 | -10.3% (inactive) | -17% (inactive) | 97% | -138% (inactive) | 180% | -0.637 (inactive) | 1.7e-05 (inactive) | 0.00567 (inactive) | 23.1% (inactive) | 37.8% (inactive) |
| COCc1ccccc1Cn1cnc2c1c(=O)n(C)c(=O)n2C | 346 | 2% (inactive) | -1.8% (inactive) | 107% | 25.6% (inactive) | 112% | -0.469 (inactive) | -3.6e-05 (inactive) | 0.00626 (inactive) | 2.14% (inactive) | 12.6% (inactive) |
| O=C1NC2(Nc3ccccc31)C(=O)Nc1ccccc12 (stereo not drawn) | 361 | -4.3% (inactive) | 6.1% (inactive) | 102% | -129% (inactive) | 106% | -0.355 (inactive) | -4.5e-06 (inactive) | 0.00484 (inactive) | 13.7% (inactive) | 37.4% (inactive) |
| O=C(NCCC1=CCCCC1)N[C@@H](Cc1ccccc1)C(=O)O | 377 | -3.9% (inactive) | -1.8% (inactive) | 108% | -24.3% (inactive) | 115% | -0.447 (inactive) | -0.000113 (active) | 0.00549 (inactive) | -1.48% (inactive) | 0.553% (inactive) |
| O=C(O)CN1C(=O)C2(OCCCO2)c2ccccc21 | 542 | -5.7% (inactive) | -4.1% (inactive) | 96.1% | -0.7% (inactive) | 124% | -0.538 (inactive) | 6.1e-05 (inactive) | 0.0059 (inactive) | 17% (inactive) | 18.6% (inactive) |
| COc1cc(C(=O)N2CCN(c3cc(Cl)ccc3Cl)CC2)cc(OC)c1OC | 630 | -6.1% (inactive) | 1% (inactive) | 34.1% | -62.3% (inactive) | 98.9% | -0.425 (inactive) | -7.3e-05 (inactive) | 0.00499 (inactive) | 12% (inactive) | 78.9% (active) |
| CCc1ccc(N2CC(C(=O)OCC(=O)Nc3cc(C)on3)CC2=O)cc1 (stereo not drawn) | 465 | 5.3% (inactive) | -4.7% (inactive) | 102% | -6.8% (inactive) | 92.3% | -0.368 (inactive) | -2.5e-05 (inactive) | 0.00565 (inactive) | 5.09% (inactive) | 20.1% (inactive) |
| CC(C)CCNC(=O)NC(=O)COc1ccccc1C#N | 381 | -23.5% (inactive) | 15.6% (inactive) | 102% | -71.3% (inactive) | 111% | -0.586 (inactive) | -8.5e-06 (inactive) | 0.00627 (inactive) | -47.7% (inactive) | -112% (inactive) |
| Cc1ccc(OCc2nnc(SCC(=O)N3CCOCC3)n2C)cc1 | 594 | -12.9% (inactive) | 6.8% (inactive) | 104% | -58.9% (inactive) | 116% | -0.372 (inactive) | -1.9e-05 (inactive) | 0.00543 (inactive) | -1.5% (inactive) | 6.14% (inactive) |
| Cc1ccc(Cc2c(C)nc3c(C(=O)O)cnn3c2C)cc1 | 327 | 7.7% (inactive) | 1.1% (inactive) | 108% | -4.3% (inactive) | 105% | -0.376 (inactive) | -1.4e-05 (inactive) | 0.0026 (inactive) | 3.97% (inactive) | 19.3% (inactive) |
